# HSF-1 act – increases HSF-1 driven luciferase reporter signal | NIH3T3-HGL HSF-1 luciferase reporter, MG132, 8 h; 100% = twice DMSO control signal | activation, % at 9 µM | actives 1.7% (n = 300,000);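 active = mean replicate activation of at least 50% with a set share of replicates each reaching 50%; inconclusive = only one of those two conditions met; inactive = mean below 50% and too few replicates reaching it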;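 also: 0% = median of the neutral control wells and 100% = twice that signal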
# Wnt bcat act – activators of Wnt/beta-catenin signaling; Wnt/beta-catenin reporter cell assay, activator, plate reader; activation, % at 9.35 µM; actives 1.2% (n = 300,000); in the data active = activation above about 30%, passing the limit was not always enough; inconclusive = no clear call, values can overlap the other calls;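 also: 0% = neutral control wells and 100% = positive control wells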
# esBAF inh – SWI/SNF esBAF complex inhibition. mouse ES cells, Bmi1-luciferase knock-in reporter, 24 h; 100% = twice the neutral-well signal. reporter increase, % at 12.5 µM. actives 2% (n = 350,000); in the data active = activation above about 40%; inconclusive = no clear call, values can overlap the other calls;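 also: 0% = median of the plate's neutral control wells and 100% = double that signal; a rise in the Bmi1 reporter signal indicates esBAF inhibition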
# HSF1 inh – HSF1 inhibition | NIH3T3-HGL HSE-luciferase, MG132-induced, luminescence 8 h; active compounds read low | activity change, negative = inhibition, % at 7.5 µM (by protocol) | actives 0.77% (n = 300,000) | AID 2098;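 active = more than half of replicate wells show activity change below -50%, luminescence cut by over half; inconclusive = some wells, but at most half, below -50%; inactive = no replicate well below -50%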;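 also: luciferase reports HSF-1 transcriptional activity via heat shock element; 0% = median of DMSO wells and -100% = zero luminescence signal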
# MITF act – activators of MITF-driven TRPM1 promoter activity in SK-MEL-5 cells; AID 588334; activation, % at 12.5 µM; actives 0.75% (n = 300,000); SK-MEL-5 TRPM1-promoter luciferase, 24 h; % of positive control, neutral wells = 0;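 active = mean activation of at least 80% with every replicate also reaching 80%; inconclusive = mean reaches 80% but some replicate falls short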;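 also: 0% = neutral control wells and 100% = parthenolide positive control wells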
# An asterisk follows results filed as active; ? = inconclusive; . = no result given. A selection: hits, their analogues and other compounds. The true share with any hit is near 3.8%.
SMILES,HSF-1 act,Wnt bcat act,esBAF inh,HSF1 inh,MITF act
Cc1ccc(S(=O)(=O)Nc2ccc3c(c2)C(=O)N([C@@H](C)CO)C[C@H](C)[C@H](CN(C)S(=O)(=O)c2ccc(F)cc2)OCCCC[C@@H](C)O3)cc1,.,.,8,.,.
Cc1ccc(C)c(NC(=O)[C@@H]2CCCN2S(=O)(=O)c2ccccc2F)c1,.,-7,17,.,0
CCS(=O)(=O)Nc1ccc2c(c1)C(=O)N(C)C[C@@H](OC)[C@@H](C)CN(Cc1nccs1)[C@@H](C)CO2,.,.,1,.,.
Cc1ccc(N2CSC3=C(C#N)C(c4cccs4)CC(=O)N3C2)cc1 (configuration not stated),11,-3,54*,17,10
Cn1c(CSc2nc3ccccc3n2C)nc2ccccc21,70*,17,26,31,22
COc1ccc(NC(=O)[C@H](C)NS(=O)(=O)c2ccc(NC(C)=O)cc2)cc1Cl,.,1,-1,.,.
C[C@@H]1CCCCO[C@H](CN(C)CC2CCCCC2)[C@H](C)CN([C@H](C)CO)C(=O)c2cc(NC(=O)Nc3cccc4ccccc34)ccc2O1,.,.,-3,.,.
Cc1ccc2sc(-c3ccc(NC(=O)CCN4C(=O)c5ccccc5C4=O)cc3)nc2c1,35,73*,.,6,.
COc1ccc(NC(=O)c2cc(=O)c3ccccc3o2)cn1,.,.,2,.,26
O=C(Nc1cccc(F)c1)Nc1ccc2c(c1)CCC2,44,34*,64*,21,?
Cc1ccc(/C=C(\C#N)C(=O)Nc2ccccn2)o1,60*,20,63*,37,103*
C=CS(=O)(=O)c1sc(Cl)c(N2CCOCC2)c1[N+](=O)[O-],74*,-2,.,45,-33
CC(C)c1[nH]nc2c1C(C1C=CCCC1)C(C#N)=C(N)O2 (configuration not stated),-4,46*,.,7,-10
O=C(Nc1cccc(Cl)c1)N1C[C@@H]2[C@H](c3ccccc31)[C@H](CO)N2C(=O)C1CCCC1,.,.,-1,.,.
COc1cc(OC)c(OC)cc1/C=N/NC(=S)NCC1CCCO1 (configuration not stated),-76,.,4,-70*,.
CC(=O)NC(c1ccco1)c1cc(Cl)c2cccnc2c1O (configuration not stated),.,-1,-9,.,.
Cc1ccc2[nH]c(C(=O)N3CCOCC3)cc2c1,1,5,5,0,0
COc1ccc(C(=O)c2c3ccc(OC)cc3[n+]([O-])n2Cc2ccc(C(N)=O)cc2)cc1,.,27,61*,.,50
Cc1ccc(S(=O)(=O)N2c3ccccc3OCC2c2ccccc2)cc1 (configuration not stated),56*,-10,10,5,.
O=C(COc1ccccc1Cl)Nc1ccc(Cl)cn1,106*,52*,30,59,.
O=C(Nc1ccc(CN2CCOCC2)cc1)c1ccc(F)cc1,8,12,16,3,66
Cc1noc(C)c1NC(=O)N(C)C[C@@H]1Oc2c(NS(=O)(=O)c3ccccc3)cccc2C(=O)N([C@@H](C)CO)C[C@H]1C,.,.,-1,.,.
O=C(/C=C/Nc1cccc(O)c1)c1ccccc1,2,48*,-7,10,4
C=CCn1c(C)cc(C(=O)CSc2nnc(NCc3ccccc3)s2)c1C,.,.,29,.,-3
COc1ccc(C(=O)N2CCCC(c3nc(-c4cccs4)no3)C2)cc1OC (configuration not stated),-1,-3,-8,-5,3
SMILES,HSF-1 act,Wnt bcat act,esBAF inh,HSF1 inh,MITF act
Cc1cc(-c2sccc2Br)nc(-n2cccc2)n1,72*,10,.,33,0
Clc1cccc(Cl)c1CSc1nnc(-c2ccncc2)s1,49,6,35,15,.
CCc1ccc(NC(=O)COc2ccc(F)cc2C(=O)c2cnn(-c3ccccc3)c2)cc1,28,14,.,4,-2
CCCCOCCCN1CC(=O)N2[C@@H](Cc3c([nH]c4ccccc34)C2(C)C)C1=O,70*,-4,2,29,-7
COc1ccc(-c2cc(-c3ccccc3O)[nH]n2)cc1,85*,.,.,37,38
Cc1ccc2[nH]c3c(c2c1)CN(C)CC3,-12,-2,3,4,-2
COc1ccc(NC(=O)/C(=C\c2ccc3c(c2)OCO3)NC(C)=O)cc1,8,47*,.,-3,-1
Cc1nn(-c2ccccc2)c(C)c1/C=N/NC(=O)CSc1nnc(SCc2ccccc2Cl)s1,68*,.,.,41,48
Nc1c(C(=O)Nc2ccc3c(c2)OCCO3)nnn1Cc1cccc(F)c1,41,?,69*,19,115*
Cc1n[nH]c(=O)nc1N/N=C/c1ccco1,-11,49*,.,-1,17
CC(C)(O)[C@H]1Cc2cc3ccc(=O)oc3cc2O1,39,11,0,6,98*
CO[C@@H]1CC[C@@H]2CCOc3ccc(C#N)cc3C(=O)N(C)C[C@H](c3ccccc3)CC(=O)N(C)C[C@@H]1O2,.,.,-2,.,.
COC(=O)c1cc(-c2ccc(C)cc2)n[nH]1,44,?,.,26,15
CN1CCN(C(=O)c2cccc(COc3cc(Cl)ccc3Cl)c2)CC1,-5,15,.,-3,71
O=C(c1cc(COc2ccccc2)on1)N1CCCC(OCc2cccnc2)C1 (configuration not stated),3,-2,0,-1,12
CO[C@H]1CN(C)C(=O)c2cc(C#N)ccc2OC[C@H]2O[C@@H](CC[C@H]2OC)CCN(C)C(=O)[C@@H]1C,.,.,0,.,.
Cc1ccc(SCCCCN2CCOCC2)cc1,141*,-1,4,113,20
Cc1ccnc(NC(=O)Nc2ccc(Br)cc2Cl)c1,-33,39*,.,-14,17
O=C(C[C@H]1CC[C@@H](NC(=O)Nc2cc(F)ccc2F)[C@H](CO)O1)NCc1ccc2c(c1)OCO2,.,.,1,.,.
CC1(C(=O)Nc2ccc3c(c2)OCO3)CCN1C(=O)C1(c2ccc(Cl)cc2)CC1 (configuration not stated),.,51*,10,.,.
CCc1ccc(N2CSC3=C(C#N)C(c4cccs4)CC(=O)N3C2)cc1 (configuration not stated),14,.,0,0,-5
O=C(NC(=S)Nc1ccccc1F)c1ccc(Br)o1,28,0,49*,21,34
O=C(C[C@@H]1CC[C@@H](NS(=O)(=O)c2ccc(F)cc2)[C@@H](CO)O1)NCc1ccc(Cl)c(Cl)c1,.,.,13,.,.
COc1ccccc1CNc1nc2cc(-c3sccc3C)sc2c(=O)n1C,.,38*,66*,.,.
CCOC(=O)c1sc2nc(C3CC3)cc(-c3ccc(F)cc3)c2c1N,-4,-4,-8,0,-9
Cc1oncc1C(=O)Nc1ccc2ccccc2c1,66*,10,10,42,22
COCC(=O)N(C)C[C@H]1Oc2ncc(C#Cc3ccc(OC)cc3)cc2C(=O)N([C@@H](C)CO)C[C@@H]1C,.,.,4,.,.

# Assay outcomes deposited in PubChem BioAssay by Broad Institute.
